This is part of a sample that, as a whole, favours compounds with a hit. Of some 83,000 tested, about 20% had one in any assay.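 Treatment: one concentration, 48 hours, 96-well format. Scoring: percent growth, with anything below 10 considered active.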 The source made the active and inactive calls.
Legend:
Experiment in all cases: NCI-60 one-dose screen, 48 h (100 = growth as untreated, 0 = no growth, -100 = all killed)
Conditions in all cases: 10 µM unless noted
[1] = system: NCI-H23 lung
[2] = system: NCI-H226 lung
[3] = system: NCI-H322M lung
[4] = system: HOP-62 NSCLC
[5] = system: NCI-H460 lung
[6] = system: NCI-H522 lung
[7] = system: A549/ATCC NSCLC
[8] = system: 786-0 renal
[9] = system: COLO 205 colon
[10] = system: DU-145 prostate
[11] = system: K-562 leukemia
[12] = system: MALME-3M melanoma
[13] = system: MDA-MB-231 breast
[14] = system: RXF 393 renal
[15] = system: SF-268 CNS
[16] = system: SF-295 CNS
[17] = system: SF-539 CNS
[18] = system: UACC-257 melanoma
[19] = system: M14 melanoma

Measured: growth

CCCCc1nc(Cl)c(C2CC(c3ccc(S(N)(=O)=O)cc3)=NN2c2cc(Cl)cc(Cl)c2)[nH]1 (centres undefined)
inactive: [1] 51.9% | [2] 39% | [3] 77.7% | [4] 61.8% | [5] 13.9% | [6] 22.7% | [7] 36.5% | [8] 53.6% | [9] 32.2% | [10] 70.8% | [11] 16% | [12] 65.3% | [13] 35.2% | [14] 48.4% | [15] 49.4% | [16] 50.3% | [17] 91.4% | [18] 55.4% | [19] 18.7%

CCOC(=O)Cc1cc(Br)c(OCc2ccccc2)c(Br)c1
inactive: [1] 94.1% | [2] 88.4% | [3] 102% | [4] 96.4% | [5] 114% | [6] 80.3% | [7] 104% | [8] 92.8% | [9] 127% | [10] 115% | [11] 86% | [12] 106% | [13] 89.1% | [14] 96.4% | [15] 106% | [16] 92.3% | [17] 106% | [18] 99.6% | [19] 99.6%

CCCCCCCC/C=C/CCCCCCCC1=NC(C)(C)CN1c1ccccc1
active: [16] -5.3%
inactive: [1] 89.1% | [2] 99% | [3] 116% | [4] 100% | [5] 103% | [6] 65.1% | [7] 91.6% | [8] 81.8% | [9] 97.8% | [10] 97.2% | [11] 65.9% | [12] 115% | [13] 103% | [14] 85% | [15] 91.9% | [17] 96.9% | [18] 90.2% | [19] 99.7%

COc1ccc(Oc2nc(Nc3ccc(N4CCOCC4)cc3)ncc2NC(=O)Nc2cccc(OC)c2)cc1
inactive: [1] 72.2% | [2] 42.1% | [3] 53.3% | [4] 64.7% | [5] 41.5% | [6] 23.7% | [7] 41.7% | [8] 80.7% | [9] 17.8% | [10] 47.5% | [11] 57% | [12] 69.7% | [13] 28.8% | [14] 39.4% | [15] 74.4% | [16] 81.1% | [17] 28.3% | [18] 91.5% | [19] 71.9%

C=C1C(=O)O[C@H]2[C@H]1CC/C(COC(=O)NCc1[nH]nc3ccccc13)=C\CC[C@@]1(C)O[C@@H]21
active: [6] -68.6% | [8] -25.4% | [9] -76.7% | [11] 2.29% | [12] -43% | [14] -18.3% | [17] 4.74%
inactive: [1] 69.4% | [2] 65.4% | [3] 87.6% | [4] 48.6% | [5] 28.6% | [7] 45.6% | [10] 12.2% | [13] 49.1% | [15] 55.2% | [16] 72.6% | [18] 38% | [19] 13.8%

O=[N+]([O-])c1ccc(SSc2ccc([N+](=O)[O-])cc2Cl)c(Cl)c1
inactive: [1] 89% | [2] 87.5% | [3] 98.2% | [4] 112% | [5] 92.2% | [6] 85.1% | [7] 96.3% | [8] 102% | [9] 127% | [10] 99.5% | [11] 77.8% | [12] 90.8% | [13] 78.2% | [14] 120% | [15] 103% | [16] 97.2% | [17] 119% | [18] 118% | [19] 103%

O=C(N/N=C/c1ccccc1O)c1ccncc1
inactive: [1] 70.9% | [2] 70.1% | [3] 51.2% | [4] 43% | [5] 25.7% | [7] 53.6% | [8] 51.1% | [9] 27.4% | [10] 58.3% | [11] 64.9% | [12] 73.6% | [13] 62.8% | [14] 80.7% | [15] 48.3% | [16] 54% | [17] 70.8% | [18] 60.7% | [19] 50.7%
active: [6] -20%

COc1ccc(-c2nn(C(=O)NCCN(C)C)cc2-c2ccncc2)cc1Cl
inactive: [1] 63.5% | [2] 46.4% | [3] 109% | [4] 16% | [5] 27.4% | [6] 28.2% | [7] 32.6% | [8] 34.8% | [9] 25.1% | [10] 77.6% | [11] 16.5% | [12] 53.8% | [13] 54.5% | [14] 44.6% | [15] 44.8% | [16] 24% | [17] 25.6% | [18] 64.4% | [19] 45.8%

COc1ccc(Nc2nc(N)nc3c(=O)[nH]ccc23)cc1
inactive: [1] 85.8% | [2] 105% | [3] 103% | [4] 111% | [5] 107% | [6] 99.5% | [7] 104% | [8] 106% | [9] 118% | [10] 114% | [11] 69% | [12] 150% | [13] 110% | [14] 133% | [15] 106% | [16] 106% | [17] 104% | [18] 131% | [19] 108%

ClC1(Cl)C2CCCCCCC21 (centres undefined)
inactive: [1] 107% | [2] 103% | [3] 109% | [4] 108% | [5] 107% | [6] 84.5% | [7] 98.2% | [8] 94.9% | [9] 129% | [10] 121% | [11] 97.8% | [12] 107% | [13] 122% | [14] 117% | [15] 112% | [16] 101% | [17] 117% | [18] 106% | [19] 98.7%

O=C(O)c1cc2cc(OCc3ccccc3)ccc2[nH]1
inactive: [1] 103% | [2] 107% | [3] 99% | [4] 93.8% | [5] 98.4% | [6] 90.3% | [7] 90.9% | [8] 115% | [9] 93.7% | [10] 114% | [11] 112% | [13] 99.1% | [14] 111% | [15] 99.9% | [16] 108% | [17] 87.5% | [18] 48% | [19] 106%
active: [12] -20.3%

CC(=O)Nc1c(Br)cc2c(c1Br)Cc1cc(Br)ccc1-2
inactive: [1] 72.8% | [2] 85% | [3] 88.2% | [4] 29.1% | [5] 38.8% | [6] 76% | [7] 20.8% | [8] 87% | [9] 35% | [10] 91.9% | [11] 80.5% | [12] 99.2% | [13] 51.1% | [14] 92% | [15] 69.9% | [17] 86.5% | [18] 89.1% | [19] 62.4%
active: [16] -18.8%

O=C(N/N=C\c1cc(Br)ccc1O)c1ccncc1
active: [5] 6.66% | [6] -27.2% | [9] 7.89%
inactive: [1] 43.5% | [2] 39.9% | [3] 41% | [4] 15% | [7] 55.6% | [8] 18.4% | [10] 39.4% | [11] 20.3% | [12] 46.5% | [13] 46.6% | [14] 54.9% | [15] 35.4% | [16] 55.7% | [17] 34.3% | [18] 11.5% | [19] 19.2%

Brc1ccsc1Br
inactive: [1] 107% | [2] 104% | [3] 125% | [4] 93.4% | [5] 111% | [6] 95.9% | [7] 105% | [8] 108% | [9] 103% | [10] 126% | [11] 108% | [12] 114% | [13] 116% | [14] 117% | [15] 113% | [16] 126% | [17] 106% | [18] 111% | [19] 106%

CC(=O)O[C@H]1CC[C@]2(C)[C@H]3CC=C4[C@@H]5CC(C)(C)CC[C@]5(C(=O)OCC(COC(=O)C(Cl)Cl)(COC(=O)C(Cl)Cl)NC(=O)C(Cl)Cl)CC[C@@]4(C)[C@]3(C)CC[C@H]2C1(C)C
inactive: [1] 87.6% | [2] 94.2% | [3] 89.1% | [4] 79% | [5] 49.4% | [6] 41.1% | [7] 31.5% | [8] 63.9% | [9] 47.8% | [10] 62.2% | [11] 38.8% | [12] 83.1% | [13] 82.9% | [14] 74.7% | [15] 56.1% | [16] 80.4% | [17] 86.8% | [18] 42.5% | [19] 67.2%

Cn1c(=O)c2c(nc(N/N=C/c3ccccc3Cl)n2C)n(C)c1=O
inactive: [1] 94.4% | [2] 107% | [3] 116% | [4] 112% | [5] 120% | [6] 83.1% | [7] 107% | [8] 97.8% | [9] 113% | [10] 140% | [11] 100% | [12] 109% | [13] 100% | [14] 112% | [15] 124% | [16] 101% | [17] 87.2% | [18] 94.8% | [19] 103%

— PubChem BioAssay (NCI)
